The text below walks through data of PubChem BioAssay (Tox21).

Inconclusive results are not listed. Active and inactive are the calls of the source. Unless noted, calls follow the shape of the full dose curve.

The nature of assay [1]: Nuclear factor erythroid 2-related factor 2/antioxidant responsive element (Nrf2/ARE) small molecule agonists: qHTS cell viability counter screen in human keratinocytes (AID 1919968; active = well fitted curve in the direction sought with a large enough effect in the repeat runs; an effect the other way counts as inactive or inconclusive; also: nearly all actives have a fitted effect of over 55% in size; also: potency is read from the fitted curve at half-maximal effect). A digest of the protocol: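 Seed 1,500 KeratinoSens cells per well, then incubate 5 h at 37 C/5% CO2. Add compounds in DMSO and incubate 23 h. Add CellTiter-Fluor, wait 1 h and read fluorescence.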
On the technique in general: qHTS replaces the single test concentration by a dilution series.

A short description of assay [2]: Nuclear factor erythroid 2-related factor 2/antioxidant responsive element (Nrf2/ARE) small molecule agonists: luciferase reporter gene qHTS assay in human keratinocytes (AID 1919969; also: nearly all actives have a fitted effect of over 35% in size; also: potency is read from the fitted curve at half-maximal effect). (In general: A reporter such as luciferase makes a cellular process visible.)
Assay [3] concerns the target Gonadotropin-releasing hormone receptor (Homo sapiens) (UniProt P30968). Put plainly: Human gonadotropin-releasing hormone receptor (GnRHR) small molecule agonists, calcium flux assay in GnRHR-HEK293 cells (AID 1920063). Also: nearly all actives have a fitted effect of over 35% in size. The procedure, abridged:
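Cells: HEK293 stably expressing human GnRHR. Steps: overnight (18 h) culture, 1 h calcium dye loading at 37 C, compound addition, kinetic fluorescence read at 480/540 nm. Each compound tested at 15 concentrations in triplicate.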
(In general: Calcium assays in cells follow changes in intracellular calcium, usually with a dye or a luminescent sensor.)

Assay [4] addresses KiSS-1 receptor (Homo sapiens) (UniProt Q969F8). Put plainly: Human kisspeptin (KISS1R) small molecule agonists, calcium flux assay in KISS1R-HEK293 cells (AID 1920064; active = well fitted curve in the direction sought with a large enough effect in the repeat runs; an effect the other way counts as inactive or inconclusive). The procedure, abridged:
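Cells plated and incubated 18 h; dye added, 1 h at 37 C; compounds in DMSO pinned in; signal read at 480/540 nm every second for 3 min. Each compound tested at 15 concentrations in triplicate.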

The nature of assay [5]: G protein-coupled receptor (GPCR) small molecule agonists, calcium flux assay: HEK293 wild type cell line counter screen (AID 1920065). A digest of the protocol: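 Counter-screen of the Tox21 10K library for non-specific calcium release: dye-loaded cells received compounds in DMSO and were monitored by kinetic fluorescence (480/540 nm, 3 min). Fifteen concentrations, run in triplicate.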

A short description of assay [6]: p53 small molecule agonists, cell-based qHTS assay with human liver microsomes (AID 1963577).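 Also: p53 response element beta-lactamase reporter cells with liver microsomes plus NADPH.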 A digest of the protocol:
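With metabolic activation: human liver microsomes (0.5 mg/mL final) plus NADPH (0.5 mg/mL final) added alongside compounds to p53RE-bla cells; 16 h 37 C exposure; beta-lactamase read by LiveBLAzer fluorescence.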

Assay [7] is described as follows: p53 small molecule agonists, cell-based qHTS assay with rat liver microsomes (AID 1963578). The procedure, abridged: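 Metabolic activation by rat liver microsomes and NADPH, each 0.5 mg/mL final, added right after compounds to p53RE-bla reporter cells (4,000/well, plated 5 h earlier). 16 h at 37 C, then LiveBLAzer substrate for 2 h at room temperature in the dark; fluorescence read-out.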

Assay [8] can be described thus: p53 small molecule agonists, cell-based qHTS assay with human liver microsomes: qHTS cell viability counter screen (AID 1963579). Also: nearly all actives have a fitted effect of over 45% in size. The procedure, abridged:
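Metabolic activation used human liver microsomes and NADPH, both 0.5 mg/mL final, over 16 hours at 37 C on p53RE-bla cells (4,000/well). Cytotoxicity measured by CellTiter-Glo luminescence, 30 min at room temperature.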

Assay [9] is described as follows: p53 small molecule agonists, cell-based qHTS assay with rat liver microsomes: qHTS cell viability counter screen (AID 1963580). Also: nearly all actives have a fitted effect of over 45% in size. A digest of the protocol: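 p53RE-bla HCT-116 cells were exposed 16 h at 37 C to compounds with rat liver microsomes (0.5 mg/mL) and NADPH (0.5 mg/mL). Viability was measured in the same wells as ATP content by CellTiter-Glo luminescence.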

Assay [10] can be described thus: p53 small molecule agonists, cell-based qHTS assay: qHTS cell viability counter screen (AID 1963581). Also: nearly all actives have a fitted effect of over 45% in size. A digest of the protocol:
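Cells: HCT-116 with p53 response element-driven beta-lactamase. Treatment: 16 h, 37 C, compounds in DMSO. Read: CellTiter-Glo luminescence after 30 min RT.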

For assay [11], the target named is 5-hydroxytryptamine receptor 2A (Homo sapiens) (UniProt P28223). Put plainly: 5-hydroxytryptamine receptor 2A (HTR2A) small molecule antagonists, cell-based qHTS assay (AID 1963586). Also: nearly all actives have a fitted effect of over 45% in size. A digest of the protocol: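 Antagonist-mode intracellular calcium assay: DOI (4 nM) added after 5 min compound pre-incubation at room temperature to dye-loaded HTR2A-CHO cells. Fluorescence followed for 3 min, sampled every second.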

The target in assay [12] is Muscarinic acetylcholine receptor M1 (Homo sapiens) (UniProt P11229). Put plainly: Cholinergic receptor muscarinic 1 (CHRM1) small molecule antagonists, cell-based qHTS assay (AID 1963588). Also: nearly all actives have a fitted effect of over 40% in size. Also: potency is read from the fitted curve at half-maximal effect. The procedure, abridged: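 CHRM1-CHO calcium-flux assay, antagonist mode. Cells were seeded 18 h, dye-loaded 1 h at 37 C and given compound for 5 min at RT, then acetylcholine was added at 50nM. FDSS fluorescence was read 3 min; 15 concentrations, three runs.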

The nature of assay [13]: cAMP Responsive Elements (CRE) small molecule agonists, cell-based qHTS assay (AID 1963590). A digest of the protocol: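 Agonist mode qHTS in CRE-bla HEK 293T cells: compounds dosed from DMSO for 3 h at 37 C/5% CO2, followed by LiveBLAzer B/G FRET substrate for 2 h at room temperature.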
Assay [14] is described as follows: cAMP Responsive Elements (CRE) small molecule antagonists, cell-based qHTS assay (AID 1963591; active = well fitted inhibition curve with a large enough effect in the signal ratio in the repeat runs, not every such curve was filed as active; the % refers to the signal ratio). A digest of the protocol: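 Antagonist mode: test compounds are co-incubated with the adenylyl cyclase activator NKH477 (0.25 uM final) on CRE-bla HEK293T cells for 3 h at 37 °C, followed by LiveBLAzer substrate loading.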
Assay [15] deals with Beta-2 adrenergic receptor (Homo sapiens) (UniProt P07550). The assay can be described thus: Adrenergic beta2 receptor (ADRB2) small molecule antagonists, cell-based qHTS assay (AID 1963592). Also: series mostly up to about 92 µM; nearly all actives have a fitted effect of over 50% in size. The procedure, abridged: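 Cells (CHO, stable ADRB2 overexpression) incubated 18-20hr at 37C; compounds added from DMSO; agonist mix (1nM isoproterenol, 100uM IBMX, 25uM Ro-20-1724) added; 0.5hr RT; d2-cAMP and anti-cAMP-cryptate added; 1hr RT; 665/615 nm read.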

The target in assay [16] is D(2) dopamine receptor (Homo sapiens) (UniProt P14416). Put plainly: Dopamine D2 receptor (DRD2) small molecule agonists, cell-based qHTS assay (AID 1963594). Also: nearly all actives have a fitted effect of over 35% in size. A digest of the protocol:
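HEK293 cells stably expressing human DRD2, pre-treated with PDE inhibitor Ro20-1724 (0.1 mM final) and compound 10 min at room temperature, then stimulated with NKH477 (200nM […]) for 30 min. cAMP read by HTRF (665/620 nm).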

Assay [17] has the same target. Put plainly: Dopamine D2 receptor (DRD2) small molecule antagonists, cell-based qHTS assay (AID 1963595; active = well fitted inhibition curve with a large enough effect in the signal ratio in the repeat runs, with a control signal flat; the % refers to the signal ratio). A digest of the protocol: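 DRD2-HEK293; 0.1 mM Ro20-1724; cpd 10 min RT; NKH477 200 nM + quinpirole 12 nM, 30 min RT; HTRF cAMP (cAMP-d2/anti-cAMP cryptate), 665/620 nm ratio after 1 h.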
The target in assay [18] is 5-hydroxytryptamine receptor 2A (Homo sapiens) (UniProt P28223). Put plainly: 5-hydroxytryptamine receptor 2A (HTR2A) small molecule agonists, cell-based qHTS assay (AID 1963587). Also: nearly all actives have a fitted effect of over 30% in size. Also: potency is read from the fitted curve at half-maximal effect. A digest of the protocol: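 CHO cells stably expressing human HTR2A, plated 18 h, loaded with calcium dye 1 h at 37 C. Agonist mode: compounds added and intracellular calcium fluorescence recorded kinetically for 2 min at 1 sec intervals.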

The target of assay [19] is Muscarinic acetylcholine receptor M1 (Homo sapiens) (UniProt P11229). The assay can be described thus: Cholinergic receptor muscarinic 1 (CHRM1) small molecule agonists, cell-based qHTS assay (AID 1963589). Also: nearly all actives have a fitted effect of over 35% in size. The procedure, abridged: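 Agonist-mode qHTS in CHO cells stably carrying human muscarinic M1. Intracellular calcium is tracked by fluorescence every second after compound transfer; each compound runs at 15 concentrations in three independent runs.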

Assay [20] can be described thus: p53 small molecule agonists, cell-based qHTS assay (AID 1963582; active = well fitted activation curve with a large enough effect in the signal ratio in the repeat runs, not every such curve was filed as active; the % refers to the signal ratio). A digest of the protocol: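 Quantitative HTS in p53RE-bla cells: after a 5 h settling period, compounds delivered in DMSO were left on cells for 16 h at 37 C, and reporter induction was measured as fluorescence following 2 h substrate loading.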

Sequence of 5-hydroxytryptamine receptor 2A (Homo sapiens) (P28223 whole entry, looked up): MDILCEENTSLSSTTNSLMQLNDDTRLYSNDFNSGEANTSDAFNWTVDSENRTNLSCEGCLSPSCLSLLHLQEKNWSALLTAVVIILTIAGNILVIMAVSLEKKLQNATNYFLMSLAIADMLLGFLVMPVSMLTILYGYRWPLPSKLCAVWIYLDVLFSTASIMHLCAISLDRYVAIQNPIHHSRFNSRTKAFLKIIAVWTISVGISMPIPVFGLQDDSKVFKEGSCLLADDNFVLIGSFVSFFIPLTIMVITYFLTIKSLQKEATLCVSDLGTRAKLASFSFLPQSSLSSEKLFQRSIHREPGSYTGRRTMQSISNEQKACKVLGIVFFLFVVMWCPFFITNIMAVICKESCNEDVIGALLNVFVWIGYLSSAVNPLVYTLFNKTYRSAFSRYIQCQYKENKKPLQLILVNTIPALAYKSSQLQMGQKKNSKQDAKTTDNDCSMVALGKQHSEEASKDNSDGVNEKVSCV
Sequence of D(2) dopamine receptor (Homo sapiens) (P14416 whole entry, looked up): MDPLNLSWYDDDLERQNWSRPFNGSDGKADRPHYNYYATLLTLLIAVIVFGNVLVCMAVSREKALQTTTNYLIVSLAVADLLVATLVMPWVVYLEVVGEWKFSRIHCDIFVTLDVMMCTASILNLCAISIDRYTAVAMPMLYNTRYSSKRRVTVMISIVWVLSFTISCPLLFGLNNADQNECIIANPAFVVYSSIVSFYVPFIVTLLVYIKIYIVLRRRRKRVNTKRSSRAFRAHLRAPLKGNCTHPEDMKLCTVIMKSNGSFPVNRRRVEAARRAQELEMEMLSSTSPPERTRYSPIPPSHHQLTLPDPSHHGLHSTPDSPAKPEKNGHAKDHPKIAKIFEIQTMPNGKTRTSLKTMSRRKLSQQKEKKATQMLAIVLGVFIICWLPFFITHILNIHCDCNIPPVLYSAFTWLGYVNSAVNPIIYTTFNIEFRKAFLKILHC
Sequence of Muscarinic acetylcholine receptor M1 (Homo sapiens) (P11229 whole entry, looked up): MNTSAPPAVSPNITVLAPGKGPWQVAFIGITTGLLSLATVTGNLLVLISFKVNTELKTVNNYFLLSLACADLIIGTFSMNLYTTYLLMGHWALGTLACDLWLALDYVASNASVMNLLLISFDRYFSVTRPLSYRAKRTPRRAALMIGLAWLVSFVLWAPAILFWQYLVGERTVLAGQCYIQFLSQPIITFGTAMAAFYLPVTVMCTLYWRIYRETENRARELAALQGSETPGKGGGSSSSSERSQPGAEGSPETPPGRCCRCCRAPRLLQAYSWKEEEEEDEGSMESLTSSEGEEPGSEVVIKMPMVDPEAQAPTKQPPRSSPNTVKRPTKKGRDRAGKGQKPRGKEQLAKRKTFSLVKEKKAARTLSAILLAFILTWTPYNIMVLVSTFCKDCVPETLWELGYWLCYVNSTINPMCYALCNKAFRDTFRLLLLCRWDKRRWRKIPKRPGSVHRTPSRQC
Sequence of Gonadotropin-releasing hormone receptor (Homo sapiens) (P30968 whole entry, looked up): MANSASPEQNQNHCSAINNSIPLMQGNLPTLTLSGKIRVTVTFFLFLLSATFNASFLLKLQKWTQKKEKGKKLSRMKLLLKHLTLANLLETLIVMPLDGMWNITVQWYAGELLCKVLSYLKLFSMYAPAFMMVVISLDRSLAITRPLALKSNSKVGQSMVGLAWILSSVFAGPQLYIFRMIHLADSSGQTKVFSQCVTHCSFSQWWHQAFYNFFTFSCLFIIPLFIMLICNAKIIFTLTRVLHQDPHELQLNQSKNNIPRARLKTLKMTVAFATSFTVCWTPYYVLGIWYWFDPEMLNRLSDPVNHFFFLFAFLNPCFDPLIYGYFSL
Sequence of KiSS-1 receptor (Homo sapiens) (Q969F8 whole entry, looked up): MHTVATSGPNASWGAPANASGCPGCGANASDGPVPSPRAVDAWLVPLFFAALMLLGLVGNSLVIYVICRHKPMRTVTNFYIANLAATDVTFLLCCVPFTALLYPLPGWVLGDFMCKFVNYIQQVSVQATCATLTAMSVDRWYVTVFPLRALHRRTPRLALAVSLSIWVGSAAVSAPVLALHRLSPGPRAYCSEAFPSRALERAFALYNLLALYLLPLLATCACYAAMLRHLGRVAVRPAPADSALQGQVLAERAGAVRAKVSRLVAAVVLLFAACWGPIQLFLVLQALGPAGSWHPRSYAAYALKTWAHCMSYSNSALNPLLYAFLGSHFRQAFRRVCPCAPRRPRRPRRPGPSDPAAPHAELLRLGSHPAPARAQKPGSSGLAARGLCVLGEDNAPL
Sequence of Beta-2 adrenergic receptor (Homo sapiens) (P07550 whole entry, looked up): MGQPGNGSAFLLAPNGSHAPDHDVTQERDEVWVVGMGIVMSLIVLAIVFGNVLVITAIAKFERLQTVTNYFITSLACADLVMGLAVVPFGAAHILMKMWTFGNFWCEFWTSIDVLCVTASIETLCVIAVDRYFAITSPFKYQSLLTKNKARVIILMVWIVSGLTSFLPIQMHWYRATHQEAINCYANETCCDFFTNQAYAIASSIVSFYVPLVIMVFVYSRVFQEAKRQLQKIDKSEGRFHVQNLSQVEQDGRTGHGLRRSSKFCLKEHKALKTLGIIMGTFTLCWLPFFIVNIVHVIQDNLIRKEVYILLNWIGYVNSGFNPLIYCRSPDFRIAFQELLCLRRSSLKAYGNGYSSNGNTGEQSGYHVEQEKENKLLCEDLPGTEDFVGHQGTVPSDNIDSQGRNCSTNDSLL

As to `CCCC[N+]1(C)[C@@H]2CC(OC(=O)[C@H](CO)c3ccccc3)C[C@H]1[C@@H]1O[C@@H]12` (some centres undefined), the Potency result in assay [1], in assay [2], in [3], in assay [4], in [5] and in assay [6] was “inactive” throughout. For the same compound, the Potency result in assay [7], in assay [8], in [9], in assay [10], in assay [11] and in [13] was “inactive” throughout. Further, the Potency entry in assay [14], in assay [15], in assay [16] and in [17] was “inactive” throughout. For the same compound, in assay [12], the Potency is 3.65 µM (active).
Turning to `CCC(C)(NC(=O)c1cc(Cl)c(C)c(Cl)c1)C(=O)CCl` (centres undefined), the Potency in assay [1] is 24.5 µM (active); in assay [2] it was 1.54 µM (active); in [18], 49.3 µM (active). Also, the Potency entry in assay [3], in assay [4], in [5], in assay [6], in [7] and in assay [8] was “inactive” throughout. Moreover, the Potency entry in assay [9], in [10], in [12], in assay [19], in [15] and in assay [16] was “inactive” each time.
`O=c1[nH]c(Cl)c(Cl)cc1Cl`: the Potency entry in [1], in assay [2], in [3], in [4], in [5] and in [6] was “inactive” in each case. In addition, the Potency result in assay [7], in [8], in assay [9], in assay [10], in assay [11] and in assay [18] was “inactive” in each case. Moreover, the Potency entry in assay [12], in assay [19], in [15], in [16] and in assay [17] was “inactive” in each case.
On to `CC(C)(C#N)C(C)(C)C#N`, for which the Potency entry in assay [1], in [2], in assay [3], in assay [4], in assay [5] and in assay [6] was “inactive” in each case. Moreover, the Potency result in [7], in assay [8], in assay [9], in [10], in assay [11] and in assay [12] was “inactive” throughout. Besides, the Potency result in assay [19], in assay [13], in assay [14], in [15], in assay [16] and in assay [17] was “inactive” throughout.
In the case of `CO/N=C(/C(=O)OC)c1ccccc1COc1ccccc1C`, the Potency result in [1], in assay [2], in assay [3], in assay [4], in assay [5] and in assay [6] was “inactive” throughout. Moreover, the Potency result in assay [7], in assay [8], in assay [9], in [10], in assay [11] and in assay [18] was “inactive” in each case. The Potency entry in assay [12], in assay [19], in assay [15], in assay [16] and in assay [17] was “inactive” throughout.
In the case of `CC(Cc1ccc(OCC(=O)O)cc1)NCC(O)c1csc(C(F)(F)F)n1` (centres undefined), the Potency result in [1], in assay [2], in assay [3], in assay [4], in [5] and in [6] was “inactive” throughout. Besides, the Potency result in [7], in [8], in [9], in assay [20], in assay [11] and in assay [18] was “inactive” in each case. Besides, the Potency result in assay [12], in assay [19], in [13] and in assay [14] was “inactive” in each case.
For `CCCCCl`, the Potency entry in [1], in [2], in [3], in [4], in [5] and in assay [6] was “inactive” each time. Moreover, the Potency result in assay [7], in [8], in assay [9], in [20], in [11] and in assay [18] was “inactive” each time. For the same compound, the Potency entry in assay [12], in assay [19], in assay [13], in assay [14], in [15] and in [16] was “inactive” in each case. Also, the Potency result in [17] is “inactive”.
